Measurements: the supplement of paper PMC10849652
Targets with a hit are over-represented here; the source holds about 7,900 in all. About 0.6% of all pairs of compound and target were hits. A number with no mark means an inactive call.

Experiments:
Assay in all cases: log2 fold change, soluble protein after heating vs DMSO (PISA); higher = thermal stabilisation; K562 cells, 10 uM, 30 min; active = over 0.2 and 3.5 SD of the protein, either way, in both replicates (recomputed)
[1] = compound: CC1=C(C=C(C=C1)NC(=O)C2=CC(=CC=C2)C(C)(C)C#N)NC3=CC4=C(C=C3)N=CN(C4=O)C
In short: (§1)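 Soluble protein was defined as the supernatant after 21,000xg for 90 min. It came from K562 cells at 2×10^6 cells/mL given 10 μM compound for 30 min, heated in aliquots for 3 min across 48°C-58°C, pooled, and extracted in PBS with 0.5% NP-40 at 4°C, and was quantified by TMTpro 16plex LC-MS/MS with equalised channel sums. Thermal stability against control samples, from duplicates, is reported as log2 fold change.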

[2] = compound: CC1=C(C=C(C=C1)NC(=O)C2=CC(=CC=C2)N(C)C)NC(=O)C3=CC=C(C=C3)O
In short: as §1

vemurafenib = compound: CCCS(=O)(=O)Nc1ccc(F)c(C(=O)c2c[nH]c3ncc(-c4ccc(Cl)cc4)cc23)c1F [vemurafenib]
In short: as §1

givinostat = compound: CCN(CC)Cc1ccc2cc(COC(=O)Nc3ccc(C(=O)NO)cc3)ccc2c1 [givinostat]
In short: as §1

barasertib = compound: CCN(CCCOc1ccc2c(Nc3cc(CC(=O)Nc4cccc(F)c4)[nH]n3)ncnc2c1)CCOP(=O)(O)O [barasertib]
In short: as §1

[3] = compound: CC[C@@H]1C(=O)N(C)c2cnc(Nc3ccc(C(=O)NC4CCN(C)CC4)cc3OC)nc2N1C1CCCC1
In short: as §1

[4] = compound: CC[C@H](C)N1C=C(C2=C(C=C(C=C21)C3=CN=C(C=C3)N4CCNCC4)C(=O)NCC5=C(C=C(NC5=O)C)C)C
In short: as §1

[5] = compound: CCn1c(C(=O)N(C2CC2)C2CC2)cc2c3c(ncn3C)c(Nc3cc(C)n(C)n3)nc21
In short: as §1

[6] = compound: CN(C)CC(=O)Nc1ccc2[nH]c(=O)c3ccccc3c2c1
In short: as §1

rosiglitazone = compound: CN(CCOC1=CC=C(C=C1)C[C@H]2C(=O)NC(=O)S2)C3=CC=CC=N3 (racemic) [rosiglitazone]
In short: as §1

[7] = compound: CC1=CC=C(C=C1)SC2=C3C=C(SC3=CN=C2)C(=O)N
In short: as §1

[8] = compound: CCCS(=O)(=O)Nc1ccc(F)c(C(=O)c2c[nH]c3ncc(Cl)cc23)c1F
In short: as §1

volasertib = compound: CC[C@@H]1C(=O)N(C)c2cnc(Nc3ccc(C(=O)N[C@H]4CC[C@H](N5CCN(CC6CC6)CC5)CC4)cc3OC)nc2N1C(C)C [volasertib]
In short: as §1

[9] = compound: CN1C2=C(C3=C1C(=O)N(N=C3)CC4=CC(=CC=C4)N)SC(=C2)S(=O)C
In short: as §1

[10] = compound: CC1=NC(=CC=C1)C2=C(N=C(N2)C(C)(C)C)C3=CC4=NC=CN=C4C=C3
In short: as §1

[11] = compound: CCn1cc(-c2ccnc3[nH]c(-c4cccc(CN(C)C)c4)cc23)c(-c2ccc(NC(=O)N(C)C)cc2)n1
In short: as §1

[12] = compound: CN1CCC(CNc2ccc3ncc(-c4cccc(OC(F)(F)F)c4)n3n2)CC1
In short: as §1

Nexturastat A = compound: CCCCN(Cc1ccc(C(=O)NO)cc1)C(=O)Nc1ccccc1 [Nexturastat A]
In short: as §1

[13] = compound: CCCc1cc(C)[nH]c(=O)c1CNC(=O)c1cc(-c2ccnc(N3CCN(C)CC3)c2)cc2c1cnn2C(C)C
In short: as §1

epoxomicin = compound: CC[C@H](C)[C@@H](C(=O)N[C@@H]([C@@H](C)O)C(=O)N[C@@H](CC(C)C)C(=O)[C@]1(CO1)C)NC(=O)[C@H]([C@@H](C)CC)N(C)C(=O)C [epoxomicin]
In short: as §1

Chain of UniProt P53367 (P53367 whole entry, looked up): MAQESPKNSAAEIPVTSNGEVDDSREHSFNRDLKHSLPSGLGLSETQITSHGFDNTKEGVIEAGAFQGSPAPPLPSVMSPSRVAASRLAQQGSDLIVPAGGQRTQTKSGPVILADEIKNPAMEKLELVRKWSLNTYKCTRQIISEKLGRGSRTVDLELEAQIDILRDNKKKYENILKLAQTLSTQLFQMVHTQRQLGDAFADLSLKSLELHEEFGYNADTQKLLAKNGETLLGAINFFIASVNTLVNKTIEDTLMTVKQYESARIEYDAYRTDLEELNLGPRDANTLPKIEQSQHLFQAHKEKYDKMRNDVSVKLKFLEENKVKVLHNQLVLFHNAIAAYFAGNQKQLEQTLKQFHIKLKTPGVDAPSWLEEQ
Chain of UniProt Q96G97 (Q96G97 whole entry, looked up): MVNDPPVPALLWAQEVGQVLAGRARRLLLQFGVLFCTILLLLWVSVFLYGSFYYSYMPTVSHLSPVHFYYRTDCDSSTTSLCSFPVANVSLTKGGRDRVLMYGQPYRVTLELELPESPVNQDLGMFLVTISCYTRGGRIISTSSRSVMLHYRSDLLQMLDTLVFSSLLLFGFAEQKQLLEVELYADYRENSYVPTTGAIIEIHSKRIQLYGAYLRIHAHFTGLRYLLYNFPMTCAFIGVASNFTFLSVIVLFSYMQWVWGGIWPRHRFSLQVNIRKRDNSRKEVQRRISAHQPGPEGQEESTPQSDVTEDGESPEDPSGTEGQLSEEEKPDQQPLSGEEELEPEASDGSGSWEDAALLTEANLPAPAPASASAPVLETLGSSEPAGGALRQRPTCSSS
Chain of UniProt P54252 (P54252 whole entry, looked up): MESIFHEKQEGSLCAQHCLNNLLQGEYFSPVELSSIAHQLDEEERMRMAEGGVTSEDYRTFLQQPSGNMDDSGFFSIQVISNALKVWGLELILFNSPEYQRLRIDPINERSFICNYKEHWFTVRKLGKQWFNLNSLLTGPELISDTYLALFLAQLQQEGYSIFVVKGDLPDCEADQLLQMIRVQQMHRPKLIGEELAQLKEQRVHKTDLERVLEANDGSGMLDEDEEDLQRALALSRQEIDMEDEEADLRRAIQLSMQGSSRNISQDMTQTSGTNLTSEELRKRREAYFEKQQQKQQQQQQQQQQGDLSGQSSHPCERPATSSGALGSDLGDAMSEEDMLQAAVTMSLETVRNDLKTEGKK
Chain of UniProt Q96F25 (Q96F25 whole entry, looked up): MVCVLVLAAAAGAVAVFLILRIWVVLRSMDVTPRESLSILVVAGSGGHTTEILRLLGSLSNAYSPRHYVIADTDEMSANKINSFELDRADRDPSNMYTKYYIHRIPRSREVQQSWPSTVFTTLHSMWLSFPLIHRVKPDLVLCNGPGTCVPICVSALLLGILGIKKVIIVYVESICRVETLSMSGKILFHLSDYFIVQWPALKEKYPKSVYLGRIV
Chain of UniProt Q9H7T9 (Q9H7T9 whole entry, looked up): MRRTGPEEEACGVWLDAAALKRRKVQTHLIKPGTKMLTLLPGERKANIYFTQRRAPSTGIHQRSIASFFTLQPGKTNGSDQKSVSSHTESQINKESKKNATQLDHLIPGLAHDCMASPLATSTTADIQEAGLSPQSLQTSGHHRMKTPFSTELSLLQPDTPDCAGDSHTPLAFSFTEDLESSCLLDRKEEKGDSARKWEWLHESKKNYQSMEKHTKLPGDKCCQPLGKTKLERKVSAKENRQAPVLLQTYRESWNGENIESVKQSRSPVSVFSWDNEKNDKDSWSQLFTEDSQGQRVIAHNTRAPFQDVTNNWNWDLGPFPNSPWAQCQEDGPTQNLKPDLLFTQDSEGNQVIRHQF
Chain of UniProt Q9H6S1 (Q9H6S1 whole entry, looked up): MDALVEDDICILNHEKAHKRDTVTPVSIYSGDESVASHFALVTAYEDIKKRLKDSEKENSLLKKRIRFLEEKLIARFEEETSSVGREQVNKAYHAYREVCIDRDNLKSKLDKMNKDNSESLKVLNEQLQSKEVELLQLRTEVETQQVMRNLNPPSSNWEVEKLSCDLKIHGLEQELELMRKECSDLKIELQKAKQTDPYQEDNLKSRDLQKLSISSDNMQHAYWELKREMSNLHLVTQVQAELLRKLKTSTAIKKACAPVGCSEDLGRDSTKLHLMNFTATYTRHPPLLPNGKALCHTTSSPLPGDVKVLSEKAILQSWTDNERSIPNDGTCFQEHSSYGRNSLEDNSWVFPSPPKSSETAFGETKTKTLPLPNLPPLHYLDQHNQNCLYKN
Chain of UniProt Q13825 (Q13825 whole entry, looked up): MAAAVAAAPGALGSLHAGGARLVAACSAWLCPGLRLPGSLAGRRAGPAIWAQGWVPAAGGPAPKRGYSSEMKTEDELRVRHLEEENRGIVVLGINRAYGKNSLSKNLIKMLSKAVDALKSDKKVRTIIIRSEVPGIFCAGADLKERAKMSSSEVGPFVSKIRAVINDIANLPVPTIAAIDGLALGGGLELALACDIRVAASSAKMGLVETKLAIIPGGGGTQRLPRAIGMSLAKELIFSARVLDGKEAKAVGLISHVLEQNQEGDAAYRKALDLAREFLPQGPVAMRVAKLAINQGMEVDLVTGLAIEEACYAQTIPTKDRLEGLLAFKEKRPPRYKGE
Chain of UniProt P25440 (P25440 whole entry, looked up): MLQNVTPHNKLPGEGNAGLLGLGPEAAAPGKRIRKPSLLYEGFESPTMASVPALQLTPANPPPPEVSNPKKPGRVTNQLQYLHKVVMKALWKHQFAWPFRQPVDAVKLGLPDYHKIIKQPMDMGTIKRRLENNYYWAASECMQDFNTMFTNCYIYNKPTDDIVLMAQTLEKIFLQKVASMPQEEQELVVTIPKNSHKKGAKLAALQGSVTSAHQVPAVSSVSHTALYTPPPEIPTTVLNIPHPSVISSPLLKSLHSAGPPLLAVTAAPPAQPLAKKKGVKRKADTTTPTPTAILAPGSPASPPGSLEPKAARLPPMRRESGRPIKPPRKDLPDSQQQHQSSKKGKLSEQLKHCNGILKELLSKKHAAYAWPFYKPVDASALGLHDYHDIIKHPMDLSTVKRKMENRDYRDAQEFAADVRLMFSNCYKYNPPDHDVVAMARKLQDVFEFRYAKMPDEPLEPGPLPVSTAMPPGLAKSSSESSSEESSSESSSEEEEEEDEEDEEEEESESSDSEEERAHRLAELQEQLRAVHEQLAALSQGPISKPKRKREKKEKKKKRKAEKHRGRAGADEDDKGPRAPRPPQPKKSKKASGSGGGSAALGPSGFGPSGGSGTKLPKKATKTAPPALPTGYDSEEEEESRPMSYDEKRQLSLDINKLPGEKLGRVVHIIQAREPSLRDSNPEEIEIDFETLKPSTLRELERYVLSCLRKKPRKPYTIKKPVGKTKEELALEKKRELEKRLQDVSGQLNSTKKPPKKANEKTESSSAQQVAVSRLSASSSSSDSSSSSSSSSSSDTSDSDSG
Chain of UniProt Q9UKU0 (Q9UKU0 whole entry, looked up): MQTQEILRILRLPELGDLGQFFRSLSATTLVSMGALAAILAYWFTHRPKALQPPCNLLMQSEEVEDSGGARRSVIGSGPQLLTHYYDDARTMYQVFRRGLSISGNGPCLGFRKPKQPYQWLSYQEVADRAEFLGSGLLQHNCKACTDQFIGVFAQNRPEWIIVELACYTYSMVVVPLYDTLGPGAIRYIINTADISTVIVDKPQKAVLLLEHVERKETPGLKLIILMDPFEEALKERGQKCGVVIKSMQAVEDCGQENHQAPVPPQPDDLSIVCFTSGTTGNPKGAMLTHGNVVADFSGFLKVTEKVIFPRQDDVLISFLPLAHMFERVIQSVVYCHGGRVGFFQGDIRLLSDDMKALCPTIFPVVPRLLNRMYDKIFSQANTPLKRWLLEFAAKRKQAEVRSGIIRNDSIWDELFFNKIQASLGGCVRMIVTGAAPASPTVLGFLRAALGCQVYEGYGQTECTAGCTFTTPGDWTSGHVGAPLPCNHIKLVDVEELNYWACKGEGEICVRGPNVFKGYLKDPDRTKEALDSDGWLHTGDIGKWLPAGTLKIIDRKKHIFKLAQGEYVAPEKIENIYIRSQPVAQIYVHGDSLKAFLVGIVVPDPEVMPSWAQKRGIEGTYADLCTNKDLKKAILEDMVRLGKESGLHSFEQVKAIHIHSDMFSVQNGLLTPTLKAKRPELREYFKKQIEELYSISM
Chain of UniProt Q8IUR7 (Q8IUR7 whole entry, looked up): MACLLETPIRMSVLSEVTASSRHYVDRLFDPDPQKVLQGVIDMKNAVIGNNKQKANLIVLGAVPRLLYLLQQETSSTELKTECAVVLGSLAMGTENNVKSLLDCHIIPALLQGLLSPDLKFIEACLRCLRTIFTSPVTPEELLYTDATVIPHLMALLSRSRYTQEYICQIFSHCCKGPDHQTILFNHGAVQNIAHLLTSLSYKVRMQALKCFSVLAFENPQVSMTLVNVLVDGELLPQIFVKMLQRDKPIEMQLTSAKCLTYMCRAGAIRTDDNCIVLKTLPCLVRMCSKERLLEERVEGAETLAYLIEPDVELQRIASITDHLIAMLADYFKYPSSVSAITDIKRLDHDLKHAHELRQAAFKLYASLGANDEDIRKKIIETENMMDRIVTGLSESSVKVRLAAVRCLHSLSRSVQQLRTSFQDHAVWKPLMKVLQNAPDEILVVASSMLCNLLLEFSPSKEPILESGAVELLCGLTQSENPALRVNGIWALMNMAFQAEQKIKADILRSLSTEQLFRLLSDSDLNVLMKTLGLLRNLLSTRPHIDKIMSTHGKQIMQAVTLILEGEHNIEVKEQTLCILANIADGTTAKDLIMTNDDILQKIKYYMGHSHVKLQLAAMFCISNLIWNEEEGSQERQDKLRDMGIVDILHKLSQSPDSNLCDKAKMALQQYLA
Chain of UniProt Q14CW9 (Q14CW9 whole entry, looked up): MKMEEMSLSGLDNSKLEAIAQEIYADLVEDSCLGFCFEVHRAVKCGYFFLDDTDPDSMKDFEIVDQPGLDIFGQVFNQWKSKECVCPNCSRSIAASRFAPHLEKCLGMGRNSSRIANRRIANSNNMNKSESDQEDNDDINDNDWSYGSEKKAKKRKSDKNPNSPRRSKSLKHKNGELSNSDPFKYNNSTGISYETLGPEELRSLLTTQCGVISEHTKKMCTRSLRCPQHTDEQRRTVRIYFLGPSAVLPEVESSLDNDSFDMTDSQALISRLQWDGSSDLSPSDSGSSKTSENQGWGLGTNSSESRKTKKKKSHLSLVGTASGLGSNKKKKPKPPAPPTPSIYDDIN

Row | Target | log2 fold change [1] | log2 fold change [2] | log2 fold change (vemurafenib) | log2 fold change (givinostat) | log2 fold change (barasertib) | log2 fold change [3] | log2 fold change [4] | log2 fold change [5] | log2 fold change [6] | log2 fold change (rosiglitazone) | log2 fold change [7] | log2 fold change [8] | log2 fold change (volasertib) | log2 fold change [9] | log2 fold change [10] | log2 fold change [11] | log2 fold change [12] | log2 fold change (Nexturastat A) | log2 fold change [13] | log2 fold change (epoxomicin)
1 | AZI2 (UniProt Q9H6S1) | -0.091 | 0.045 | 0.047 | 0.028 | -0.023 | -0.021 | -0.063 | -0.041 | 0.062 | -0.001 | – | – | – | – | – | – | – | – | – | –
2 | AUNIP isoform 2 (UniProt Q9H7T9) | 0.113 | – | 0.081 | 0.083 | – | – | – | 0.013 | -0.163 | – | 0.101 | 0.073 | -0.03 | -0.031 | – | – | – | – | – | –
3 | BRD2 isoform 2 (UniProt P25440) | 0.348 | – | -0.033 | -0.596 | -0.053 | – | – | 0.104 | 0.115 | 0.24 | 0.039 | 0.014 | 1.76 (active) | -0.132 | 0.076 | 0.486 | 0.129 | – | – | –
4 | ACOX3 (UniProt O15254) | 0.111 | – | 0.057 | -0.01 | -0.035 | -0.346 | -0.069 | 0.011 | -0.129 | 0.044 | -0.192 | -0.009 | 0.028 | – | -0.011 | – | – | 0.039 | 0.184 | -0.113
5 | BSCL2 isoform 4 (UniProt Q96G97) | – | – | 0.179 | 0.052 | 0.199 | – | 0.093 | -0.004 | -0.006 | -0.001 | -0.073 | -0.043 | 0.072 | -0.005 | – | 0 | -0.057 | -0.174 | -0.124 | -0.05
6 | AARSD1 (UniProt Q9BTE6) | – | – | – | -0.285 | 0.119 | -0.042 | -0.121 | -0.046 | – | 0.085 | 0.044 | 0.206 | -0.227 | 0.283 | 0.278 | – | – | – | 0.027 | –
7 | BRAF, A0A2R8Y8E0 | – | -1.03 (active) | – | -0.006 | – | – | 0.047 | -0.078 | – | – | – | – | – | – | -0.021 | – | – | – | -0.078 | –
8 | ABCA4 (UniProt P78363) | -0.145 | -0.068 | – | 0.23 | 0.015 | 0.117 | -0.202 | -0.172 | – | 0.015 | – | – | – | – | -0.168 | -0.163 | -0.087 | 0.576 (active) | 0.033 | -0.046
9 | ATXN7L3 isoform 2 (UniProt Q14CW9) | 0.013 | -0.017 | – | -0.046 | -0.042 | -0.042 | -0.166 | 0.036 | – | -0.2 | – | – | – | – | -0.09 | – | – | – | 0.137 | –
10 | ACSL6 isoform 1 (UniProt Q9UKU0) | 0.075 | -0.014 | 0.17 | 0.04 | 0.133 | – | 0.08 | 0.01 | 0.149 | -0.069 | – | – | – | -0.226 | – | -0.014 | -0.459 (active) | 0.082 | 0.035 | -0.159
11 | ARMC8 isoform 6 (UniProt Q8IUR7) | – | – | 0.031 | 0.075 | -0.021 | – | 0.048 | -0.196 | 0.016 | -0.004 | – | – | – | – | – | – | – | – | – | –
12 | ATXN3 isoform 1 (UniProt P54252) | – | -0.08 | 0.005 | 0.02 | 0.179 | -0.371 | 0.099 | 0.011 | -0.083 | -0.039 | 0.012 | 0.04 | -0.401 (active) | – | -0.043 | -0.016 | -0.015 | – | -0.016 | –
13 | APH1A (UniProt Q96BI3) | -0.136 | – | 0.237 | 0.021 | 0.002 | -0.023 | 0.004 | -0.019 | 0.19 | -0.183 | 0.091 | 0.121 | 0.031 | 0.034 | 0.042 | 0.026 | 0.03 | – | -0.085 | –
14 | ACP1 (UniProt P24666) | 0.007 | – | 0.071 | 0.076 | 0.12 | 0.084 | -0.001 | -0.034 | 0.12 | 0.167 | 0.01 | -0.047 | -0.102 | 0.099 | -0.123 | 0.077 | -0.061 | 0.001 | 0.039 | 0.03
15 | BRAF (UniProt P15056) | 0.15 | – | 0.148 | -0.031 | 0.022 | 0 | 0.043 | 0.008 | 0.036 | 0.034 | 0.02 | 0.144 | -0.097 | -0.039 | -0.01 | 0.029 | -0.07 | -0.053 | -0.049 | 0.04
16 | ACTR3B (UniProt Q9P1U1) | – | -0.046 | 0.019 | 0.147 | – | – | 0.261 | 0.038 | -0.05 | – | -0.05 | 0.014 | -0.063 | – | 0.198 | -0.047 | 0.048 | – | – | –
17 | AP2M1 (UniProt C9JTK4) | -0.04 | – | -0.262 | – | -0.079 | 0.03 | -0.051 | – | -0.243 | -0.016 | – | – | – | -0.049 | -0.033 | – | – | 0.009 | -0.172 | 0.027
18 | AUH (UniProt Q13825) | – | -0.007 | 0.091 | 0.279 | 0.096 | 0.011 | – | -0.129 | 0.128 | 0.021 | -0.107 | 0.008 | 0.486 (active) | -0.183 | 0.082 | -0.094 | 0.086 | – | -0.185 | –
19 | ALG14 (UniProt Q96F25) | – | -0.13 | -0.053 | 0.03 | 0.03 | 0.2 | -0.077 | -0.014 | 0.062 | 0.016 | 0.045 | 0.052 | 0.11 | -0.124 | 0.068 | -0.215 | 0.443 | -0.479 | -0.131 | 0.382
20 | ARFIP1 isoform 2 (UniProt P53367) | -0.106 | – | – | 0.061 | 0.019 | – | 0.071 | -0.102 | – | 0.088 | 0.051 | 0.097 | -0.134 | -0.124 | 0.031 | 0.259 | -0.512 (active) | -0.025 | 0.121 | -0.004
21 | ARHGAP25 isoform 4 (UniProt P42331) | – | – | 0.086 | 0.307 | -0.018 | -0.031 | -0.031 | -0.103 | 0.134 | 0.088 | – | – | – | 0.127 | – | 0.072 | -0.221 | 0.078 | -0.052 | 0.083
22 | ABHD11 (UniProt Q8NFV4) | – | -0.065 | 0.139 | 0.02 | 0.057 | -0.077 | -0.003 | 0.045 | 0.007 | -0.016 | -0.004 | -0.011 | -0.127 | -0.033 | 0.003 | 0.086 | -0.126 | -0.028 | 0.023 | 0.272
23 | ANGEL1 (UniProt Q9UNK9) | – | -0.121 | -0.079 | – | 0.033 | – | – | – | 0.038 | -0.008 | – | – | – | – | 0.591 (active) | – | – | – | – | –
24 | ATP6V0A1 (UniProt Q93050) | – | – | – | – | -0.095 | – | – | – | – | -0.082 | – | – | – | – | – | – | – | – | – | –
25 | ATF1 (UniProt P18846) | -0.066 | – | 0.035 | 0.003 | 0.079 | 0 | -0.065 | 0.005 | 0.002 | -0.104 | -0.113 | -0.016 | 0.109 | – | – | 0.035 | -0.002 | -0.026 | 0.002 | 0.17
26 | BRMS1 (UniProt Q9HCU9) | – | – | – | – | – | -0.034 | – | – | – | – | – | – | – | -0.092 | – | 0.144 | -0.124 | 0.512 (active) | 0.137 | -0.018
